Experimental data from PubChem BioAssay (NCI).
Compounds without any hit were thinned out: in the full panel of roughly 83,000, 20% have a hit.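 Values shown are percent growth following 48 h exposure of cells in 96-well plates to a single concentration of compound; below 10 was considered active.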 A number with no mark means an inactive call. Calls of active or inactive are those of the source.

Experiments:
Test in all cases: NCI-60 one-dose screen, 48 h (100 = growth as untreated, 0 = no growth, -100 = all killed)
Settings in all cases: 10 µM unless noted
T-47D breast = test system: T-47D breast
BT-549 breast = test system: BT-549 breast
MDA-MB-435 melanoma = test system: MDA-MB-435 melanoma
SW-620 colon = test system: SW-620 colon
MCF7 breast = test system: MCF7 breast
HCT-116 colon = test system: HCT-116 colon
HCC-2998 colon = test system: HCC-2998 colon
KM12 colon = test system: KM12 colon

Compound | growth (T-47D breast) | growth (BT-549 breast) | growth (MDA-MB-435 melanoma) | growth (SW-620 colon) | growth (MCF7 breast) | growth (HCT-116 colon) | growth (HCC-2998 colon) | growth (KM12 colon)
NC(=S)N/N=C/c1ccc(OC(=O)COc2cc(Cl)c(Cl)cc2Cl)cn1 | 49.3% | 64.3% | 71.7% | 59.6% | 28.5% | 67.9% | 63.7% | 70.9%
COc1ccccc1/C=N/NC1=NC2C(N1)N(C)C(=O)N2C (configuration not stated) | 101% | 101% | 103% | 99.3% | 99.7% | 107% | 101% | 105%
O=S(=O)(c1ccccc1)N1CCCc2ccccc21 | 96.5% | 110% | 110% | 104% | 96.8% | 105% | 103% | 100%
N#CC1=C(N)Oc2c(ccc3ccccc23)C1c1ccc([N+](=O)[O-])cc1 (configuration not stated) | 74.6% | 83.1% | 6.07% (active) | 55.5% | 51.8% | 68.8% | 85.9% | 50.4%
O=C(CCN1CCCC1)Nc1ccc2c(Nc3ccccc3)c3ccccc3nc2c1 | 18.6% | 41% | -93.5% (active) | -27.9% (active) | -13.5% (active) | -45.4% (active) | -74.1% (active) | 16.1%
O=c1[nH]nc(-c2ccc(Cl)cc2)cc1Cc1cccc([N+](=O)[O-])c1 | 85.2% | 133% | 112% | 101% | 84.8% | 100% | 130% | 93.3%
Cc1ccc2nc3c(cc2c1)CSc1nnc(-c2ccc[nH]c2=S)n1N3 | 90.8% | 97.4% | 88.2% | 102% | 94.4% | 92.5% | 107% | 99.7%
C[C@]12C[C@H]1CC[C@]1(C)[C@@H]2CC[C@@]23C[C@H](CC[C@H]21)[C@@](O)(CO)C3 | 90.7% | 77% | 59.1% | 109% | 97.8% | -71.4% (active) | 103% | 96.5%
Cc1[nH]n(C(=O)c2ccncc2)c(=O)c1N=Nc1ccc(F)c(Cl)c1 | 99.7% | 103% | 112% | 99.8% | 92.1% | 103% | 110% | 105%
C(=C\c1n(Cc2ccc3ccccc3c2)c(-c2ccccc2)c(-c2ccccc2)[n+]1Cc1ccc2ccccc2c1)/c1ccccc1 | -74.8% (active) | -83.2% (active) | -92% (active) | -86.9% (active) | -64.1% (active) | -80.9% (active) | -91.4% (active) | -83.5% (active)
C[C@]12CCc3nc(Nc4cccc(O)c4)sc3C1=CC[C@@H]1[C@@H]2CC[C@]2(C)/C(=N\NC(N)=S)CC[C@@H]12 | 19.5% | 7.62% (active) | 5.53% (active) | -50% (active) | -39.3% (active) | -61.8% (active) | 65.3% | 13.5%
Nc1nc(SN=Nc2ccc(S(N)(=O)=O)cc2)c2[nH]cnc2n1 | 23.8% | 36% | 7.71% (active) | 19.2% | 7.59% (active) | 12.3% | 5.53% (active) | 5.31% (active)
COc1cc2nc(-c3ccc(-c4nn[nH]n4)cc3)[nH]c(=O)c2cc1OC | 102% | 251% | 105% | 107% | 98.9% | 104% | 114% | 126%
CN1CCN(Cc2ccc(NC(=O)c3cncc(C#Cc4cnccc4C(F)(F)F)c3)cc2C(F)(F)F)CC1 | 92.2% | 91.8% | 54.7% | 62.8% | 49% | 29.1% | 65.7% | 20.8%
CCCC/C(=N\N=C(N)N)c1ccc(F)cc1 | 38.9% | 21.6% | -19.8% (active) | 23.8% | 13.1% | 21.1% | 37% | 15.7%
CCCCCCCCCCN=C(N)N=C(N)N | 29.4% | 15.6% | 37.7% | 58.5% | 32.9% | 41.9% | 49.5% | 28.5%
C=C(C)[C@@H]1CC[C@]2(C(=O)NCC(=O)OC)CC[C@]3(C)[C@H](CC[C@@H]4[C@@]5(C)Cc6c([nH]c7ccccc67)C(C)(C)[C@@H]5CC[C@]43C)[C@@H]12 | 47.7% | 81.3% | 90% | 83% | 63.5% | 42% | 103% | 79.2%
C=C(C)[C@H]1CC/C(C)=C/CC[C@]2(C)O[C@H]2CC/C(COC(=O)[C@@H](OC(C)=O)[C@H](NC(=O)c2ccccc2)c2ccccc2)=C\[C@@H]1O | 73.6% | 97.1% | 92.3% | 105% | 81.2% | 89.6% | 96.5% | 99.6%
CN1C2CCC1CN(c1cnc(C(=O)Nc3cc(F)cc4cccnc34)cn1)C2 | 36% | 70.7% | 55.9% | 36.2% | 5.77% (active) | 18.8% | 83.1% | 76.9%
Clc1ccc(N2N=C(c3cccc(Nc4ccncc4)c3)CC2c2ccc(Br)cc2)cc1 (configuration not stated) | 48.7% | 116% | -83.1% (active) | -68.1% (active) | -51.5% (active) | 105% | -67.7% (active) | -51% (active)
O=C(N/N=C/c1ccncc1)c1ccccc1Nc1cccc(C(F)(F)F)c1 | 58.2% | 69.3% | 112% | 95.7% | 104% | 69.2% | 77.8% | 77.8%
CCn1ccnc1C(=O)/C=C/c1ccc(CC(=O)Nc2ccc(F)cc2)cc1 | 24.5% | 4.63% (active) | 20% | 6.04% (active) | 25.2% | 1.33% (active) | 78.8% | -14.3% (active)
COc1cc(OC)cc(C2C3=C(COC3=O)Nc3cc(OC)ccc32)c1 (configuration not stated) | 68.8% | -2.09% (active) | -30% (active) | 26.6% | 15.7% | 1.55% (active) | 1.15% (active) | -3.49% (active)
Cc1n[nH]c(C)c1-c1c(C)n[nH]c1C | 18.7% | 2.96% (active) | -35.9% (active) | -26.1% (active) | 10.3% | -44.1% (active) | 4.99% (active) | -19.3% (active)
COC(=O)Nc1nc2ccc(C(=O)c3cccc(I)c3)cc2[nH]1 | 63.8% | 6.76% (active) | -35.8% (active) | 21.3% | 17.6% | 9.66% (active) | 18.3% | 7.58% (active)
CCOC(=O)c1c(SC)nn(-c2cc(=O)[nH]c3ccc(Br)cc23)c1N | 92.9% | 116% | 107% | 94.2% | 93.4% | 89.5% | 102% | 99%
CN(C)C(=O)OCc1nc2c(N3CCOCC3)nc(-c3ccccc3)nc2n1C | -50.3% (active) | -31.1% (active) | -89.1% (active) | -77.7% (active) | -60% (active) | -56.6% (active) | -78.3% (active) | -65.6% (active)
NS(=O)(=O)c1cccc(NC(=O)C(=O)C2C(=O)Nc3ccccc32)c1 (configuration not stated) | 112% | 109% | 96.8% | 94.5% | 109% | 93.3% | 104% | 103%
CC(C)Cc1ccc(C(C)C(=O)NCc2ccc(Cn3c(=O)sn(-c4ccc(Cl)cc4)c3=O)cc2)cc1 (configuration not stated) | 54.9% | 95.1% | 84.8% | 59.8% | 66.9% | 75.6% | 96.2% | 69.8%
